# Assay results published in PubChem BioAssay (EPA / NIEHS).
# Records with an inconclusive call do not appear. Active and inactive are the calls of the source. Rule for the calls, unless noted: active = hit-call score of the fitted dose curve at least 0.9, where 1 is the maximum; inactive = score below 0.9.
# Tested on: not listed separately
# Assay: CCTE_Shafer_MEA_dev_network_spike_number: CCTE's Neural Network Formation Assay for Number of Network Spikes, Shafer Lab (AID 2284048);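 note: synchronized bursts across electrodes counted on days 5 7 9 12 and integrated as AUC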;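 for AC50: fit as a loss of signal meaning fewer network spikes than DMSO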
# Outline: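 Number of network spikes (coordinated firing across electrodes) recorded on days 5, 7, 9 and 12 and summarised as area under the curve. Rat cortical cultures on MEA, continuous compound exposure with full medium/treatment exchange at DIV 5 and 9.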
Structure (SMILES),AC50,outcome
CN(C)CCCN1c2ccccc2Sc2ccc(Cl)cc21,8.7 µM (active),
OCC(O)CO,,inactive
CC(=O)CC(c1ccccc1)c1c(O)c2ccccc2oc1=O (stereo not drawn),,inactive
O=C1NC(=O)C(c2ccccc2)(c2ccccc2)N1,,inactive

# Tested on: not listed separately
# Assay: CCTE_Shafer_MEA_dev_network_spike_peak: CCTE's Neural Network Formation Assay for Mean Number of Electrodes in Network Spike, Shafer Lab (AID 2284049);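 for AC50: fitted for loss of signal meaning fewer electrodes in network spikes than DMSO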
# Outline: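 Rat cortical primary culture, 1.5 x 10^5 cells/well, 48-well MEA (16 electrodes/well). Dosing day 0 through DIV 12, full media/compound exchange DIV 5, 9. AxIS adaptive spike detection; AUC over days 5/7/9/12; loss-of-signal vs DMSO.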
Structure (SMILES),AC50,outcome
COC(=O)[C@H]1[C@H]2C[C@@H]3c4[nH]c5cc(OC)ccc5c4CCN3C[C@H]2C[C@@H](OC(=O)c2cc(OC)c(OC)c(OC)c2)[C@@H]1OC,5.07 µM (active),
CN(C)CCCN1c2ccccc2Sc2ccc(Cl)cc21,5.16 µM (active),
OCC(O)CO,,inactive
CC(=O)CC(c1ccccc1)c1c(O)c2ccccc2oc1=O (stereo not drawn),2.98 µM (active),
O=C1NC(=O)C(c2ccccc2)(c2ccccc2)N1,,inactive

# Tested on: DIO2 (gene 1734)
# Assay: CCTE_GLTED_hDIO2: CCTE's human Deiodinase 2 (DIO2) Inhibition Assay, Great Lakes Toxicology and Ecology Division (GLTED) Lab (AID 2284050; active = hit-call score of the fitted dose curve at least 0.9, where 1 is the maximum)
# Outline: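 Readout: absorbance from Sandell-Kolthoff detection of free iodide released by human DIO2 during a 3 h incubation with chemical. Cell-free format, n=3; activity fitted relative to DMSO negative control.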
Structure (SMILES),AC50,outcome
S=c1[nH]c2ccccc2s1,53.4 µM (active),
O=C(Oc1ccccc1)c1cccc(C(=O)Oc2ccccc2)c1,42.3 µM (active),
Cc1c(C)c2c(c(C)c1O)CCC(C)(COc1ccc(CC3SC(=O)NC3=O)cc1)O2 (stereo not drawn),70.1 µM (active),
Cc1ccc(-c2cc(C(F)(F)F)nn2-c2ccc(S(N)(=O)=O)cc2)cc1,156 µM (active),
CC(=O)O[C@]1(C(C)=O)CC[C@H]2[C@@H]3C=C(Cl)C4=CC(=O)[C@@H]5C[C@@H]5[C@]4(C)[C@H]3CC[C@@]21C,,inactive
O=Cc1ccccc1C=O,46.6 µM (active),
CCCCCCCCCCCCCCOS(=O)(=O)O,36.9 µM (active),
CCCCCCCCCCCCCCCCO,,inactive
CCN(CC)CCOc1ccc(C(=C(Cl)c2ccccc2)c2ccccc2)cc1,53.3 µM (active),
CCCCCCC(C=O)=Cc1ccccc1,15.2 µM (active),

# Tested on: not listed separately
# Assay: CCTE_Shafer_MEA_dev_spike_duration_mean: CCTE's Neural Network Formation Assay for Mean Spike Duration, Shafer Lab (AID 2284051);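 note: mean network spike duration pooled as area under curve over DIV 5 to 12 recordings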;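 for AC50: potency for a decrease in mean network spike duration versus DMSO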
# Outline: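 Readout is the average length of network spikes, clustered firing across electrodes, summed over DIV 5, 7, 9 and 12 as area under the curve. Neurons from rat cortex developed networks on MEA plates under continuous 12-day exposure.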
Structure (SMILES),AC50,outcome
COC(=O)[C@H]1[C@H]2C[C@@H]3c4[nH]c5cc(OC)ccc5c4CCN3C[C@H]2C[C@@H](OC(=O)c2cc(OC)c(OC)c(OC)c2)[C@@H]1OC,2.71 µM (active),
CN(C)CCCN1c2ccccc2Sc2ccc(Cl)cc21,3.38 µM (active),
OCC(O)CO,,inactive
CC(=O)CC(c1ccccc1)c1c(O)c2ccccc2oc1=O (stereo not drawn),,inactive
O=C1NC(=O)C(c2ccccc2)(c2ccccc2)N1,,inactive

# Tested on: not listed separately
# Assay: CCTE_Shafer_MEA_dev_network_spike_duration_std: CCTE's Neural Network Formation Assay for Standard Deviation of Network Spike Duration, Shafer Lab (AID 2284052);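 note: area under curve of spike duration SD across recording days 5 to 12; hits are decreases in network spike duration SD versus DMSO vehicle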
# Outline: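 Read-out is the trapezoidal area-under-the-curve across recordings made on days 5, 7, 9 and 12, fitted in the negative direction against DMSO baseline. Neurons were primary rat cortical cells treated from day 0, with treatment renewed at each feed.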
Structure (SMILES),AC50,outcome
COC(=O)[C@H]1[C@H]2C[C@@H]3c4[nH]c5cc(OC)ccc5c4CCN3C[C@H]2C[C@@H](OC(=O)c2cc(OC)c(OC)c(OC)c2)[C@@H]1OC,2.18 µM (active),
CN(C)CCCN1c2ccccc2Sc2ccc(Cl)cc21,2.81 µM (active),
OCC(O)CO,,inactive
CC(=O)CC(c1ccccc1)c1c(O)c2ccccc2oc1=O (stereo not drawn),,inactive
O=C1NC(=O)C(c2ccccc2)(c2ccccc2)N1,,inactive

# Tested on: not listed separately
# Assay: CCTE_Shafer_MEA_dev_per_network_spike_spike_number_mean: CCTE's Neural Network Formation Assay for Mean Number of Spikes in a Network Spike, Shafer Lab (AID 2284053);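 for AC50: fitted as decrease in spikes per network spike relative to DMSO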
# Outline: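 Continuous twelve-day exposure of developing rat cortical networks grown over 16 microelectrodes per well; spontaneous firing is captured at four time points, and the per-network-spike spike number is integrated over development by trapezoidal AUC.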
Structure (SMILES),AC50,outcome
COC(=O)[C@H]1[C@H]2C[C@@H]3c4[nH]c5cc(OC)ccc5c4CCN3C[C@H]2C[C@@H](OC(=O)c2cc(OC)c(OC)c(OC)c2)[C@@H]1OC,4.8 µM (active),
CN(C)CCCN1c2ccccc2Sc2ccc(Cl)cc21,4.44 µM (active),
OCC(O)CO,,inactive
CC(=O)CC(c1ccccc1)c1c(O)c2ccccc2oc1=O (stereo not drawn),2.98 µM (active),
O=C1NC(=O)C(c2ccccc2)(c2ccccc2)N1,,inactive

# Tested on: not listed separately
# Assay: CCTE_Shafer_MEA_dev_per_network_spike_spike_percent: CCTE's Neural Network Formation Assay for Percent of Spikes in a Network Spike, Shafer Lab (AID 2284054)
# Outline: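 Metric: fraction of spikes falling in a 0.05 s window at network-spike peaks. Recordings were made on days 5, 7, 9 and 12 and collapsed by trapezoidal AUC. Cultures were rat cortical neurons on MEA plates, dosed continuously from plating, re-dosed at media changes.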
Structure (SMILES),AC50,outcome
COC(=O)[C@H]1[C@H]2C[C@@H]3c4[nH]c5cc(OC)ccc5c4CCN3C[C@H]2C[C@@H](OC(=O)c2cc(OC)c(OC)c(OC)c2)[C@@H]1OC,15.3 µM (active),
CN(C)CCCN1c2ccccc2Sc2ccc(Cl)cc21,9.39 µM (active),
OCC(O)CO,,inactive
CC(=O)CC(c1ccccc1)c1c(O)c2ccccc2oc1=O (stereo not drawn),,inactive
O=C1NC(=O)C(c2ccccc2)(c2ccccc2)N1,,inactive

# Tested on: DIO3 (gene 1735)
# Assay: CCTE_GLTED_hDIO3: CCTE's human Deiodinase 3 (DIO3) Inhibition Assay, Great Lakes Toxicology and Ecology Division (GLTED) Lab (AID 2284055; active = hit-call score of the fitted dose curve at least 0.9, where 1 is the maximum;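 for AC50: potency is for inhibition seen as loss of released iodide signal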)
# Outline: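 hDIO3 (adenovirus-expressed) + test chemical, 3 h incubation; free iodide quantified by Sandell-Kolthoff reaction, absorbance read-out. DMSO negative control, n=3.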
Structure (SMILES),AC50,outcome
S=c1[nH]c2ccccc2s1,73.2 µM (active),
O=C(Oc1ccccc1)c1cccc(C(=O)Oc2ccccc2)c1,64.5 µM (active),
Cc1c(C)c2c(c(C)c1O)CCC(C)(COc1ccc(CC3SC(=O)NC3=O)cc1)O2 (stereo not drawn),95.1 µM (active),
CN(C)CCCN1c2ccccc2Sc2ccc(Cl)cc21,158 µM (active),
Cc1ccc(-c2cc(C(F)(F)F)nn2-c2ccc(S(N)(=O)=O)cc2)cc1,172 µM (active),
CC(=O)O[C@]1(C(C)=O)CC[C@H]2[C@@H]3C=C(Cl)C4=CC(=O)[C@@H]5C[C@@H]5[C@]4(C)[C@H]3CC[C@@]21C,5.1 µM (active),
O=Cc1ccccc1C=O,2.92 µM (active),
CCCCCCCCCCCCCCOS(=O)(=O)O,18.5 µM (active),
CCCCCCCCCCCCCCCCO,,inactive
CCCCCCC(C=O)=Cc1ccccc1,3.29 µM (active),

# Tested on: not listed separately
# Assay: CCTE_Shafer_MEA_dev_LDH: CCTE's Lactate Dehydrogenase Assay for Cytotoxicity in the Neural Network Formation Assay, Shafer Lab (AID 2284068; active = hit-call score of the fitted dose curve at least 0.9, where 1 is the maximum;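 note: exposure for twelve days from plating with re-dosing on DIV 5 and 9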)
# Outline: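 Cytotoxicity companion to network-formation recordings: rat cortical neurons received compound over 12 days of development, re-dosed at DIV 5 and 9 feeds. Viability was inferred from LDH enzyme activity relative to DMSO.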
Structure (SMILES),AC50,outcome
COC(=O)[C@H]1[C@H]2C[C@@H]3c4[nH]c5cc(OC)ccc5c4CCN3C[C@H]2C[C@@H](OC(=O)c2cc(OC)c(OC)c(OC)c2)[C@@H]1OC,6.75 µM (active),
CN(C)CCCN1c2ccccc2Sc2ccc(Cl)cc21,5.01 µM (active),
CC(=O)CC(c1ccccc1)c1c(O)c2ccccc2oc1=O (stereo not drawn),,inactive
O=C1NC(=O)C(c2ccccc2)(c2ccccc2)N1,,inactive
